Experiment: yeast AGP1-GFP fluorescence change, single-dose confirmation – cell-based, flow cytometry, S. cerevisiae, cherry pick set 3 (AID 504334);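 further: median GFP fluorescence per well by flow cytometry over the all cells gate; ratio of sample to mean DMSO control signal so DMSO = 100% not 0%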
Settings: S. cerevisiae AGP1-GFP strain, 3 h, at 10 µM, stronger effect = higher value;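 active means response relative to DMSO over 150%; inconclusive means yeast strain with under 70 recorded events; inactive means the rest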

Percent response vs DMSO, inactive:
CCC(C)Nc1nc(N)c([N+](=O)[O-])c(Nc2cc(OC)ccc2OC)n1 (centres undefined) 98.8%
COc1ccc(N/C(C)=C/C(=O)c2ccccc2)cc1 98.4%
CCCOCc1ccc(O)c2ncccc12 99.8%
CN(C)CCCNc1cc(O)c2ncccc2c1 105%
C=CCNc1ncnc2ccc(Br)cc12 101%
OCc1ccc(O)c2ncccc12 98.8%
CC(C)Nc1ncnc2ccc(Br)cc12 99.4%
COc1ccccc1Nc1nc(NCCC(C)C)nc(N)c1[N+](=O)[O-] 104%
CCCCC(=O)NCCc1cc2c(OC)ccc(OC)c2[nH]c1=O 98.8%
CSc1nc(S(C)(=O)=O)nc2[nH]c(=O)[nH]c12 103%
CC(=O)CC(=O)Nc1ccc(C(N)=O)cc1 100%
Nc1ccc(O)c2c1C(=O)c1ccccc1C2=O 103%
O=C(Nc1ccccc1Cl)ON=C1c2ccccc2-c2ccccc21 99.1%
N#Cc1c(N)nc(N)nc1Nc1ccc(Br)cc1 98.4%
O=C(O)c1ccc2cccc(O)c2n1 103%
C/C(=N\NC(=O)c1ccccc1)c1ccccc1F 105%
O=C(Nc1ccc(-c2nc3ccccc3o2)cc1)c1cccnc1 100%
CSc1ccccc1OCc1cc(C(=O)N2CCN(C)C(c3ccccc3)C2)no1 (centres undefined) 101%
CCN(CC)c1ncnc2ccc(Br)cc12 97.8%
CC(=O)Nn1cnc2c(c1=O)C1(CCCCC1)Cc1ccccc1-2 104%
NC(=O)COc1cccc2cccnc12 98.1%
C/C(=C\C(=O)c1ccccc1)Nc1ccc(O)cc1 98.4%
O=C(O)CCS(=O)(=O)c1nc(-c2cccs2)cc(C(F)(F)F)n1 111%
O=c1cc(C(F)(F)F)[nH]c2c(OC(F)(F)F)cccc12 99.4%
CC(=O)NCCOc1cccc2cccnc12 101%
Nn1cnc2c(c1=O)C1(CCCCC1)Cc1ccccc1-2 94.1%
COc1cccc(NC(=O)CC(C)=O)c1 98.8%
COc1cccc2c(Cl)c(CCCl)c(C)nc12 99.8%
Oc1c(Cl)cc(Cl)c2cccnc12 98.8%
O=C(Nc1cccc2ccccc12)ON=C1CCCCC1 99.8%
CNc1nc(N)c([N+](=O)[O-])c(Nc2ccccc2OC)n1 89.8%
CCc1c(C)nc2c(OC)cccc2c1Cl 99.4%
OCc1ccnc2c(O)cccc12 100%
C/C(=C\C(=O)c1ccccc1)Nc1cccc(O)c1 97.1%
COc1ccccc1-c1cc(C(F)(F)F)nc(S(=O)(=O)CCCC(=O)O)n1 110%
CCN(CC)C(=O)Oc1ccnc2cc(Cl)ccc12 108%
Brc1ccc2ncnc(NCc3ccccc3)c2c1 94.8%
COC(=O)c1cc(=O)c2cccc(OC)c2[nH]1 99.4%
O=C(N/N=C/c1ccccc1O)c1cccc2ccccc12 99.8%
